From PubChem
LASV entry inh: Lassa virus entry inhibition; Potency, µM (doses to about 37.9 µM), hits mostly inhibitors; 300,000 compounds, 1.2% hits; Lassa virus pseudotype entry inhibition, cell reporter; AID 540256; calls by dose curve; tested in HEK293 cells; note: nearly all actives have a fitted effect of over 50% in size
Marburg entry inh: inhibitors of Marburg virus binding or cell entry | Potency, µM (highest dose often 37.8 µM), most hits filed as inhibitors | Marburg virus pseudotyped entry inhibition, cell reporter | AID 540276 | 300,000 compounds, 1.8% hits; calls by dose curve; tested in HEK293 cells
CHX counter: counter-screen hit for Shiga toxin inhibitors, cycloheximide; cell reporter, cycloheximide protein synthesis inhibition counterscreen; max response, %; 300,000 compounds, 12% hits; AID 2314; in the data active = max response mostly above about 13%, no sharp cut-off; inactive = mostly below about 14%; note: read at 38.3 µM for the half of the compounds with a filed dose
Shiga toxin inh: Shiga toxin inhibition | Vero cells, Shiga toxin protein synthesis inhibition reporter | inhibition, % at 38.7 µM | 290,000 compounds, 9.2% hits | AID 2315; in the data active = inhibition mostly above about 28%, no sharp cut-off; inactive = mostly below about 43%
Pf growth 48h: inhibits P. falciparum growth in the first generation, 48 h; P. falciparum luciferase growth in erythrocytes, 48 h; AID 504832; 310,000 compounds, 5.9% hits; Potency, µM (series often up to 28.7 µM), most hits filed as inhibitors
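Growth was read as firefly luciferase luminescence after a 48 h, 37 C, 5% CO2 exposure of compounds to reporter-bearing P. falciparum cultures (0.1% parasitemia, 2% hematocrit final) in Albumax-supplemented RPMI 1640.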
Pf growth 96h: P. falciparum growth inhibition at 96 hours. P. falciparum luciferase reporter growth, 96 h. Potency, µM (top dose mostly 28.7 µM), actives largely listed as inhibitors. 320,000 compounds, 6.9% hits. AID 504834
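96 h incubation, 37 C, 5% CO2, of luciferase-reporter P. falciparum-infected RBCs (2% hematocrit, 0.05% parasitemia final) with test compounds; endpoint luminescence.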
Numbers stand for hits; n = inactive; u = inconclusive; x = no result shown; [ ] = another dose, or the depositor's remark. The list is not random: actives were taken first. Their share in the collection is about 19%. Unless noted, calls come from the whole dose curve; as a rule, active = well fitted inhibition curve with a large enough effect; inconclusive = small, poorly fitted or top-dose-only effect, or another doubt; inactive = no such curve, though single readings can be large or run the other way.

SMILES	LASV entry inh	Marburg entry inh	CHX counter	Shiga toxin inh	Pf growth 48h	Pf growth 96h
O=C(c1ccco1)n1c(=S)nc2ccccn21	n	n	68	115	n	n
COc1ccc(C[C@H]2CN3C(=NC[C@H]3Cc3ccccc3)N2CCNC(=O)CCC2CCCCC2)cc1	x	x	n	n	u	4.7µM
CN(c1ccccc1)S(=O)(=O)c1cccc(NC(=O)Nc2ccc(Cl)cc2C#N)c1	n	n	n	n	n	u
COc1cccc(-c2cn3c(n2)sc2cc(C(=O)NCCc4ccc(OC)c(OC)c4)ccc23)c1	n	x	x	x	x	x
COc1cc(C(F)(F)F)c(C(=O)N(C)Cc2ccc(Cl)c(Cl)c2)cn1	n	n	n	n	u	u
Cc1cc(C(=O)N/N=C/c2ccc([N+](=O)[O-])cc2)c2ccccc2n1	x	x	n	n	n	n
COc1cccc(CN(C)Cc2nc3cc(C(F)(F)F)ccc3c(=O)[nH]2)c1	n	n	n	n	n	n
O=C(Cn1ncc2c([nH]c3ccccc32)c1=O)N1CCCCC1	x	x	n	n	n	n
COc1ccccc1CNC(=O)COC(=O)Cc1ccsc1	u	u	n	n	n	n
Cc1ccc(NC(=O)C(=O)c2ccc(C)cc2)cc1	n	u	57	n	n	n
Cc1ccc(S(=O)(=O)Nc2cc(C(C(=O)OC(C)C)C(=O)C(F)(F)F)c(O)c3ccccc23)c(C)c1 (stereo unspecified)	u	n	n	n	13µM	5.2µM
CC(Oc1ccccc1)C(=O)N1CCN(c2ncccn2)CC1 (stereo unspecified)	x	x	x	x	n	n
COc1cc(OC)cc(C(=O)NC(=S)Nc2ccc3oc(=O)ccc3c2)c1	x	x	n	n	n	n
Cc1ccc2ncnc(NCCCN3CCOCC3)c2c1	n	n	n	n	u	u
CN1CC2CCCC3(C1)C(=O)NC1(CCCCC1)N=C23 (stereo unspecified)	n	u	n	n	n	x
Cc1cc(N2CCN(C3CCCC3)CC2)n2ncc(-c3ccccc3)c2n1	x	n	n	n	n	x
O=C(NCCCN1CCCC1=O)c1cccc(S(=O)(=O)Nc2ccc(Br)cc2)c1	u	n	x	x	u	u
Cc1ccc(NC(=S)Nc2cccc3cnccc23)cc1	x	x	26	n	u	u
CC1CCCN(c2sc(S(C)(=O)=O)nc2S(=O)(=O)c2ccc(Cl)cc2)C1 (stereo unspecified)	x	x	n	n	u	13µM
Cc1cccc(-n2c(=O)c3c(c4cc(C)ccc4n3C)n(CC(=O)N3CCCC3)c2=O)c1	n	x	x	x	x	x
O=C(/C=C/c1ccc(O)cc1)OCc1occc(=O)c1O[C@@H]1OC(CO)[C@@H](O)[C@H](O)[C@@H]1O (stereo partly specified)	n	n	n	n	n	n
CCOC(=O)c1ccc(NC(=O)c2cn(-c3ccccc3)nc2-c2ccc(OC)c(OC)c2)cc1	n	x	x	x	x	x
COc1ccc(NC(=O)C2CCCN(c3ncnc4c3nc3n4CCCCC3)C2)c(OC)c1 (stereo unspecified)	n	x	x	x	x	x
O=C1c2sc3nc4c(c(=O)n3c2C(=O)N1c1ccccc1)CCC4	n	n	n	46.8	u	u
CCCCN(C(=O)C1CCCC1)c1c(N)n(CCC)c(=O)[nH]c1=O	n	n	x	x	n	n
CN1CC(=O)N2C(c3ccc(Cl)cc3)c3[nH]c4ccccc4c3C[C@H]2C1=O (stereo partly specified)	x	x	n	n	8.3µM	13µM
CCCNC(=O)[C@H](Cc1c[nH]c2ccccc12)NC(=O)c1ccccc1Cl	n	u	25.4	n	n	n
CC(C)(C)C(=O)OCOP(=O)(COCCn1cnc2c(N)ncnc21)OCOC(=O)C(C)(C)C	x	x	x	x	15.1µM	6.75µM
COc1cccc(-c2nnc(SCC(=O)NCc3ccc4c(c3)OCO4)n2Cc2ccco2)c1	n	n	n	n	x	6.57µM
Cc1ccc(C(=O)Nc2onc(C)c2C#N)cc1	n	u	12	n	n	n
